The values below come from PubChem BioAssay (NCATS).

Records with an inconclusive call do not appear. Entries that show only a call come without a potency. Calls of active or inactive are those of the source. Calls come from the whole dose curve; as a rule, active = well fitted curve in the direction sought with a large enough effect; inconclusive = small, poorly fitted or top-dose-only effect, or another doubt; inactive = no such curve, though single readings can be large or run the other way.

Glucagon-like peptide 1 receptor (Homo sapiens), sequence (P43220 whole entry, looked up): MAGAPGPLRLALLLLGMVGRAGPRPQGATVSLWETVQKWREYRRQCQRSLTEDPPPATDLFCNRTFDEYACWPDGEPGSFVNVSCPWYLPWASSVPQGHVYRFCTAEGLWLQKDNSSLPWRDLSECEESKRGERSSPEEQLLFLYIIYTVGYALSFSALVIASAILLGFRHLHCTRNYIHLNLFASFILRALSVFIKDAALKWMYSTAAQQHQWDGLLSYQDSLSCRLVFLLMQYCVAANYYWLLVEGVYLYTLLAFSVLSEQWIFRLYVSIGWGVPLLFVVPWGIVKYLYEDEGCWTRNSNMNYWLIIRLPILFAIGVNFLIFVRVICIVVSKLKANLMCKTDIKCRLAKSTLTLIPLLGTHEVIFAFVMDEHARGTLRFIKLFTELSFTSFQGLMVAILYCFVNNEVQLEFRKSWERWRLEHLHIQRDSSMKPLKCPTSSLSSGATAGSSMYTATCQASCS

This test deals with Glucagon-like peptide 1 receptor (Homo sapiens) (UniProt P43220). The test can be described thus: qHTS of GLP-1 Receptor Agonists: LOPAC Validation (AID 624148).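 Note: luminescence from a luciferase reporter switched on by cAMP; higher luminescence signal means agonism.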 Particulars: GLP-1R agonist cell assay; series mostly up to 46.1 µM. From the text:
The overall goal of this project was to develop a novel assay for discovering small molecule ligands for class B1 G protein-coupled receptors (GPCRs). Very few agonists (or inverse agonists) with generally weak activity for this entire group of physiologically important receptors are known to date. To establish proof-of-principle that this critical bottleneck can be overcome with a suitable screening approach, our studies focused on the class B1 receptor for glucagon-like peptide-1 (GLP-1R), a potential therapeutic target for diabetes and neurodegenerative disease.
The assay was developed in a "mix and measure" format using a cell-based functional readout. Toward this goal, stably transfected HEK293 cell clones were established that co-express (i) a cAMP-responsive luciferase reporter gene, and (ii) GLP-1Rs that upon ligand interaction either stimulate (agonists) or inhibit (inverse agonists) luciferase activity. In different cell lines to be used for screening, expressed GLP-1Rs are specifically optimized for high sensitivity detection of either weak agonists (hypersensitive receptor) or inverse agonists (constitutively active receptor mutant). In addition, control cell lines were developed that express either the cAMP-responsive reporter gene without recombinant GLP-1Rs (enabling initial exclusion of GLP-1R independent effects of candidate probes), or the reporter gene together with wild type GLP-1Rs (for confirmation of probe activity at this receptor), or the reporter gene in combination with the constitutively active orphan receptor GPR119 (enabling initial exclusion of GLP-1R independent inhibitory effects of candidate inverse agonists).
To that end, this assay was optimized for 1536-well format and screened against the MLSMR.
NIH Molecular Libraries Probe Production Network [MLPCN]
NIH Chemical Genomics Center [NCGC]
PI Name: Martin Beinborn, Tufts Medical Center
In a white solid 1536-well plate, 6 uL of cells are dispensed in DMEM without phenol red, 10% Nu serum, and 1% pen-strep medium. The plates are then incubated for 12 hours at 37 deg C at 5% CO2 before 23 nL of compounds are added. After a 4-6 hr incubation at37 deg C and 5% CO2, 3 uL of detection reagent are added and after a 12 min incubation at RT, a luminescent read is obtained on the ViewLux.
On the technique in general: Quantitative high-throughput screening tests each substance at several concentrations.
In the case of `CCC1(C)CC(=O)NC1=O` (stereo not given), the Potency entry is “inactive”.
Under `O=C1Cc2cc(CCN3CCN(c4nsc5ccccc45)CC3)c(Cl)cc2N1` stands “inactive”; under `Cn1c(=O)c2[nH]cnc2n(C)c1=O`, “inactive”; under `NC(=O)NO`, “inactive”.
Under `CN(C)CCCN1c2ccccc2CCc2ccc(Cl)cc21` stands “inactive”.
In the case of `O=C1N(c2ccccc2)c2ccccc2C1(Cc1ccncc1)Cc1ccncc1`, the Potency entry was “inactive”.
Under `NC(CO)C(=O)NNCc1ccc(O)c(O)c1O` (stereo not given) stands “inactive”; under `COc1ccccc1OCCNCC(O)COc1cccc2[nH]c3ccccc3c12` (stereo not given), “inactive”.
`O=C1c2c(O)ccc(O)c2C(=O)c2c(NCCNCCO)ccc(NCCNCCO)c21`: the Potency result is “inactive”.
With `CN1CCN2c3ccccc3Cc3ccccc3C2C1` (stereo not given), the Potency entry was “inactive”.
Take `CC(COc1ccccc1)N(CCCl)Cc1ccccc1` (stereo not given): the Potency entry was “inactive”.
In the case of `CN1CCN(C2=Nc3cc(Cl)ccc3Nc3ccccc32)CC1` it was “inactive”; in that of `CCOC(=O)c1ncn2c1CN(C)C(=O)c1cc(F)ccc1-2`, “inactive”; in that of `C[C@](N)(Cc1ccc(O)c(O)c1)C(=O)O`, “inactive”.
On to `Nc1c2c(nc3ccccc13)CCCC2`, for which the Potency entry was “inactive”.
For the compound `CCN1CCCC1CNC(=O)c1cc(S(=O)(=O)CC)c(N)cc1OC` (stereo not given), the Potency entry was “inactive”.
On to `NC(=O)OCC(COC(N)=O)c1ccccc1`, for which the Potency entry was “inactive”.
Regarding `CC#C[C@]1(O)CC[C@H]2[C@@H]3CCC4=CC(=O)CCC4=C3[C@@H](c3ccc(N(C)C)cc3)C[C@@]21C`, the Potency entry was “inactive”.
In the case of `COc1cc2c(c(OC)c1OC)-c1ccc(OC)c(=O)cc1[C@@H](NC(C)=O)CC2` it was “inactive”; in that of `CN(C)C(=O)C(CCN1CCC(O)(c2ccc(Cl)cc2)CC1)(c1ccccc1)c1ccccc1`, “inactive”.
As to `Clc1ccc2c(c1)C(N1CCNCC1)=Nc1ccccc1O2`, the Potency result was “inactive”.
In the case of `CCC1(c2ccccc2)C(=O)NCNC1=O` it was “inactive”.
In the case of `O=C(CCCN1CCC(O)(c2ccc(Cl)cc2)CC1)c1ccc(F)cc1` it was “inactive”; in that of `CN(Cc1cnc2nc(N)nc(N)c2n1)c1ccc(C(=O)N[C@@H](CCC(=O)O)C(=O)O)cc1`, “inactive”.
In the case of `CNCCCC12CCC(c3ccccc31)c1ccccc12` it was “inactive”.
As for `Cc1cn([C@H]2C[C@H](N=[N+]=[N-])[C@@H](CO)O2)c(=O)[nH]c1=O`, the Potency entry is “inactive”.
Consider `CN1CCC(=C2c3ccccc3C=Cc3ccccc32)CC1`, for which the Potency result was “inactive”.
With `CN1CCC(=C2c3ccccc3CC(=O)c3sccc32)CC1`, the Potency entry is “inactive”.
In the case of `Cn1c(=O)c2c(ncn2C)n(C)c1=O` it was “inactive”.
Under `CC(C)NCC(O)COc1ccc(CCOCC2CC2)cc1` (stereo not given) stands “inactive”; under `CC12CC3CC(C)(C1)CC(N)(C3)C2`, “inactive”.
In the case of `O=c1[nH]cc(F)c(=O)[nH]1` it was “inactive”; in that of `Cc1ccc(C(=O)Nc2ccc(S(=O)(=O)O)c3cc(S(=O)(=O)O)cc(S(=O)(=O)O)c23)cc1NC(=O)c1cccc(NC(=O)Nc2cccc(C(=O)Nc3cc(C(=O)Nc4ccc(S(=O)(=O)O)c5cc(S(=O)(=O)O)cc(S(=O)(=O)O)c45)ccc3C)c2)c1`, “inactive”; in that of `CC[N+](CC)(CC)CCOc1cccc(OCC[N+](CC)(CC)CC)c1OCC[N+](CC)(CC)CC`, “inactive”.
As to `CC(C)(Oc1ccc(C2CC2(Cl)Cl)cc1)C(=O)O` (stereo not given), the Potency result was “inactive”.
`Clc1ccccc1C(c1ccccc1)(c1ccccc1)n1ccnc1`: the Potency result is “inactive”.
In the case of `COc1ccccc1OCC(O)CN1CCN(CC(=O)Nc2c(C)cccc2C)CC1` (stereo not given) it was “inactive”; in that of `CN1CCN(CCCN2c3ccccc3Sc3ccc(Cl)cc32)CC1`, “inactive”.
In the case of `Cc1cn([C@H]2C=C[C@@H](CO)O2)c(=O)[nH]c1=O` it was “inactive”.
In the case of `CC(C)C(=O)Nc1ccc([N+](=O)[O-])c(C(F)(F)F)c1` it was “inactive”.
